This note sets out measurements from PubChem BioAssay (NCATS).

Assay [1] addresses Cytochrome P450 1A2 (Homo sapiens) (UniProt P05177). As to the kind of experiment: p450-cyp1a2 (AID 410; calls by dose curve; further: potency means the concentration at half of the fitted maximal effect). Put shortly: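 20nM CYP1A2 with 100uM Luciferin-ME (at Km) in 100mM KPO4; compound preincubated 10 min, NADPH regeneration added, 60 min at room temperature. Luciferin quantified by luminescence after detection reagent; normalized to 57 uM furafylline.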
Assay [2] is described as follows: NFAT Signaling Pathway (AID 444; active means well fitted curve in either direction with a large enough effect, not every such curve was filed as active;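 further: carbachol stimulus at about its EC50 of 1 µM final; on the % scale 0 is the no-effect control and ±100 the full control effect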). The note with it: Jurkat NFAT-bla M1, carbachol, beta-lactamase ratio, 5 h; at 38 µM (top of the series). Put shortly:
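Read-out: CCF4 FRET ratio (460 nm/530 nm) after 1 h RT dye loading, used for %activity and AC50 from titration series. Cells: Jurkat NFAT-β-lactamase/M1 line, treated with compound plus 1 uM carbachol for 5 h, 37 °C.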

In assay [3] the target is Glucocorticoid receptor (Homo sapiens) (UniProt P04150). As to the kind of experiment: GR-GFP Redistribution (AID 450;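 active means compounds whose dose series gives a full or clear partial fitted curve of increased nuclear translocation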; further: potency means the concentration at half of the fitted maximal effect). The note with it: U2OS GR-GFP nuclear translocation, laser cytometry, 2 h.
Chain of Glucocorticoid receptor (Homo sapiens) (P04150 whole entry, looked up, the tested form may be a part): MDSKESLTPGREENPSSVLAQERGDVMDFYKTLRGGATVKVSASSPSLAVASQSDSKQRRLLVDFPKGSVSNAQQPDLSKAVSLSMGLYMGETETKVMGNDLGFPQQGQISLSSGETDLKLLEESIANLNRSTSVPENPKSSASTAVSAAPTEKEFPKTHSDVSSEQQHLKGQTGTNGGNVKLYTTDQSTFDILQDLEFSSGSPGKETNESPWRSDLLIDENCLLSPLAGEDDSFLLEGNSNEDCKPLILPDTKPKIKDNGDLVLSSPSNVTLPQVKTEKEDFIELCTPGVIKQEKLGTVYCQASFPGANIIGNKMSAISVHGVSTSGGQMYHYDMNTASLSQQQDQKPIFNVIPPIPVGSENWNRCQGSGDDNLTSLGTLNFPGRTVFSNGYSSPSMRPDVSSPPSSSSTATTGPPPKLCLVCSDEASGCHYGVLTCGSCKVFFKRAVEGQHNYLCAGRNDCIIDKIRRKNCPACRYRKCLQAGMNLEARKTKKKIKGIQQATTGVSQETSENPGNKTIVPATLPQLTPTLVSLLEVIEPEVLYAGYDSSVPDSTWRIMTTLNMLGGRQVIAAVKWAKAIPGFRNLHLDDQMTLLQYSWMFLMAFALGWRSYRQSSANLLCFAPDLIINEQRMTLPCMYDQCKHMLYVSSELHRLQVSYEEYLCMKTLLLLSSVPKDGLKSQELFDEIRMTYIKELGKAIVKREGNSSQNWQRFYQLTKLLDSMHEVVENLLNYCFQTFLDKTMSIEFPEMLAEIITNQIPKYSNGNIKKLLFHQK
The target is the same in assay [4]. As to the kind of experiment: GR-EFC Redistribution (AID 451; calls by dose curve; further: potency means the concentration at half of the fitted maximal effect). To be noted: CHO-K1 GR-EFC translocation, beta-gal luminescence, 2 h. Put shortly: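 Translocation of GR-ED fusion to nuclear EA restores b-gal, read by luminescence after 1 h room-temperature detection. Engineered CHO-K1 biosensor cells, 1,000/well, exposed 2 h at 37 C to titrations up to 46 uM final.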

For assay [5], the target named is Mitogen-activated protein kinase 10 (Mus musculus) (UniProt Q61831). As to the kind of experiment: JNK3 AlphaScreen Assay (AID 530; active means well fitted curve in either direction with a large enough effect, not every such curve was filed as active;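 further: kinase came from lysate of stimulated human HepG2 cells; potency means the concentration at half of the fitted maximal effect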). The method, boiled down: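 Compound titrations were preincubated 15 minutes at room temperature with substrate, antibody and pre-activated JNK3-containing HepG2 lysate. Reactions were started with 10 uM ATP and stopped with EDTA-containing bead buffer for AlphaScreen detection.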

The target of assay [6] is 3',5'-cyclic-AMP phosphodiesterase 4B (Homo sapiens) (UniProt Q07343). As to the kind of experiment: qHTS Assay for Inhibitors of PDE-IV (AID 607; active means well fitted activation curve with a large enough effect in the main read-out, with a control signal flat, not every such curve was filed as active; further: % of control where 0% means no effect). Put shortly: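 HEK293 ACTOne cells with CNG channel (1000/well), endogenous PDE4; membrane potential dye, compounds up to 22.9 uM final. Fluorescence Ex 535/Em 590; RO 20-1724 (100 uM final) as reference.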
Chain of 3',5'-cyclic-AMP phosphodiesterase 4B (Homo sapiens) (Q07343 whole entry, looked up): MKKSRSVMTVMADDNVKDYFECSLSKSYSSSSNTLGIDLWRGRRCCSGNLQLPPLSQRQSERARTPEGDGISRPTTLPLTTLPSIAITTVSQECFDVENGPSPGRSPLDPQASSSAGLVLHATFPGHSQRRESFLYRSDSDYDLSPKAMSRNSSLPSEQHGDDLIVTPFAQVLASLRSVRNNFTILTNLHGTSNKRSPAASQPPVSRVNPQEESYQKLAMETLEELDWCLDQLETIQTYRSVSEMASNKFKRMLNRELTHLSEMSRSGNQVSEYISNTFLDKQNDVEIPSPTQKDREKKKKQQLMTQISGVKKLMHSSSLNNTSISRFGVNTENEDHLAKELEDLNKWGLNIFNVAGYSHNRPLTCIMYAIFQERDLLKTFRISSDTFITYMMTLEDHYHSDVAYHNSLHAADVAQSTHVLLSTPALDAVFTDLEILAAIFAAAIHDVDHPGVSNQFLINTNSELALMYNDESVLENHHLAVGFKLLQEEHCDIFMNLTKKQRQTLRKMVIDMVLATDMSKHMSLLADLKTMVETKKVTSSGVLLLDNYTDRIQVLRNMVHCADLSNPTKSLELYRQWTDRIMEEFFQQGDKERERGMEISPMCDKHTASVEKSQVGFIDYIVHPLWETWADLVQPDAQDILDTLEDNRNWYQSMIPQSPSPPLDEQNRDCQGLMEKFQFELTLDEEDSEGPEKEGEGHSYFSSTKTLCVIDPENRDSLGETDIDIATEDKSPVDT
Assay [7] deals with Guanine nucleotide-binding protein G(i) subunit alpha-1 (Homo sapiens) (UniProt P63096). As to the kind of experiment: qHTS Assay for Inhibitors of RGS12 GoLoco Motif Activity (Green Fluorophore) (AID 879).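 Further: 0% = labeled peptide with Gαi1 and full inhibition = labeled peptide alone without protein; negative values mean loss of peptide binding seen as reduced polarization.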 The method, boiled down: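 Fluorescence polarization assay: 50 nM Gαi1 with 10 nM FITC-labeled RGS12 GoLoco peptide in 10 mM Tris pH 7.5, 150 mM NaCl, 0.1 mM GDP, 0.05% NP40, 10 min at room temperature with compound.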

Assay [8] has as its target Cytochrome P450 2C9 (Homo sapiens) (UniProt P11712). Nature of the assay: qHTS Assay for Inhibitors and Substrates of Cytochrome P450 2C9 (AID 883). Further: on the % scale 0 is the no-effect control and ±100 the full control effect; nearly all actives have a fitted effect of over 60% in size. Put shortly: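 Turnover of Luciferin-H (100uM, KM) by 10nM human CYP2C9 was measured over 60 min at 37C with NADPH regeneration; inhibitors and some substrates reduce luminescence. Data normalized to sulphaphenazole 57uM.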

In assay [9] the target is Cytochrome P450 3A4 (Homo sapiens) (UniProt P08684). Nature of the assay: qHTS Assay for Activators of Cytochrome P450 3A4 (AID 885). Further: nearly all actives have a fitted effect of over 65% in size. The method, boiled down: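 Human CYP3A4 (20 nM) with Luciferin-PPXE at 25 uM (its KM) in 200 mM KPO4; 10 min compound preincubation, then NADPH regeneration and 60 min reaction at RT. Luciferin read by luminescence; normalized to 57 uM ketoconazole full inhibition.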

Assay [10] deals with Cytochrome P450 2D6 (Homo sapiens) (UniProt P10635). As to the kind of experiment: qHTS Assay for Inhibitors and Substrates of Cytochrome P450 2D6 (AID 891).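 Further: luciferin methyl ether substrate demethylated by CYP2D6 with NADPH regeneration; on the % scale 0 is the no-effect control and ±100 the full control effect; nearly all actives have a fitted effect of over 60% in size.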 Put shortly: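 Human CYP2D6 (5 nM) with 30 uM Luciferin-ME EGE (at Km) in 100 mM KPO4, compound preincubated 10 min, then NADPH regeneration system for 60 min at room temperature. Luciferin read by luminescence; normalized to 1.43 uM quinidine.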

The nature of assay [11]: qHTS Assay for Identification of Small Molecule Agonists for Thrombopoietin (TPO) Signaling Pathway (AID 917). Further: on the % scale 0 is the no-effect control and ±100 the full control effect. The method, boiled down: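 Activators of TPO signaling were sought in murine Ba/F3 cells transfected with the human receptor, using a luciferase gene driven by the Glycoprotein IIb promoter; 24-hr compound exposure at 37 C alongside 26 pM TPO, in IL-3-free medium.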

Assay [12] concerns the target Muscarinic acetylcholine receptor M1 (Rattus norvegicus) (UniProt P08482). As to the kind of experiment: qHTS Assay for Antagonists of Acetylcholine Muscarinic M1 Receptor: Kinetic Measurement of Intracellular Calcium Response (AID 943). Further: nearly all actives have a fitted effect of over 75% in size. The method, boiled down:
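CHO cells expressing rat M1 receptor, Fluo-4 loaded, preincubated 10 min with compound, then stimulated with EC80 carbachol (100 nM final). Kinetic calcium fluorescence over 4 min; response taken as peak over basal signal.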

Assay [13] has as its target Pyruvate kinase PKM (Homo sapiens) (UniProt P14618). As to the kind of experiment: qHTS Assay for Activators of Human Muscle Pyruvate Kinase (AID 954; active means well fitted curve in the direction sought with a large enough effect, not every such curve was filed as active;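 further: 0% = uninhibited enzyme and -100% = no enzyme or full thiadiazolimine inhibition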). Put shortly:
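Purified human PKM2 (0.1 nM) with 0.5 mM PEP (Km) and 0.1 mM ADP in 50 mM imidazole pH 7.2, KCl, MgCl2, 1 h at room temperature; ATP formed read by coupled luciferase luminescence. Normalized to no-enzyme/110 uM thiadiazolimine inhibition; 0.3 nM enzyme column for activation.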

For assay [14] the target is unchanged. As to the kind of experiment: qHTS Assay for Inhibitors of Human Muscle Pyruvate Kinase (AID 958). To be noted: purified human PKM enzyme activity. The method, boiled down:
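A coupled luminescent readout tracked ATP made from ADP by purified PKM2. Final conditions included 0.1 nM enzyme, PEP and ADP at 0.5 and 0.1 mM, pH 7.2 imidazole buffer with BSA, and a one-hour room-temperature reaction.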

Assay [15] deals with Pyruvate kinase (Leishmania mexicana) (UniProt Q27686). Nature of the assay: qHTS Validation Assay for Activators of Leishmania Mexicana Pyruvate Kinase (AID 959). The method, boiled down: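 Pyruvate kinase activity of E451W LmPYK (0.2 nM) was followed as ATP output after 1 h at room temperature with 0.5 mM PEP and 0.1 mM ADP, detected by PKLight luminescence.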
Chain of Pyruvate kinase (Leishmania mexicana) (Q27686 2-499 E452W): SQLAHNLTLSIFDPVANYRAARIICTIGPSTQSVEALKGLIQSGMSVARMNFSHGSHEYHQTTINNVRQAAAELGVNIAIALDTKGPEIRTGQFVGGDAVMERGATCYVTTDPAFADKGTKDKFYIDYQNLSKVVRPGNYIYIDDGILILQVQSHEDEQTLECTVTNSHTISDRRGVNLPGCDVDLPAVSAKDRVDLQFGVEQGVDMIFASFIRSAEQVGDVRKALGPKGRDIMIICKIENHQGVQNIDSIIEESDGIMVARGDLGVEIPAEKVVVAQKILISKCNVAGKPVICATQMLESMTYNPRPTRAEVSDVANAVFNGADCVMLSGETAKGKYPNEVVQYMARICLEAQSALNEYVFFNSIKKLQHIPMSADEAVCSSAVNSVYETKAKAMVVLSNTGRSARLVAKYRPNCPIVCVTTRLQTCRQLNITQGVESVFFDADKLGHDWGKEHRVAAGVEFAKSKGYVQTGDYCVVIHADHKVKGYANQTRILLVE
Assay [16] addresses Alpha-galactosidase A (Homo sapiens) (UniProt P06280). As to the kind of experiment: Counterscreen for Glucocerebrosidase Inhibitors: qHTS Assay for Human alpha-Galactosidase at pH 4.5 (AID 992). Further: 0% is about no effect. Put shortly: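 Human enzyme (2 nM) with 80 uM 4-methylumbelliferyl alpha-D-galactopyranoside in 50 mM citric acid, 0.005% Tween-20, pH 4.5, 20 min at room temperature. Compounds 0.7 nM–77 uM; fluorescence Ex 365/Em 440 after pH 10 stop; AC50 from Hill fits.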

Assay [17] deals with alpha-glucosidase (Oryza sativa, rice) (UniProt Q653V4). Nature of the assay: Counterscreen for Glucocerebrosidase Inhibitors: qHTS Assay for Rice alpha-Glucosidase at pH 5.0 (AID 997).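 Further: 0% = full activity with enzyme and -100% = basal without enzyme.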 The method, boiled down:
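Rice alpha-glucosidase (4 nM final) with 400 uM 4-methylumbelliferyl-alpha-D-glucopyranoside in citrate buffer pH 5.0, 20 min at room temperature, stopped at pH 10; fluorescence 365/440 nm, compounds 0.7 nM–77 uM, AC50 from Hill fits.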

Assay [18] in a line: qHTS Assay for Lipid Storage Modulators (AID 1519; calls by dose curve; on activity change, negative = inhibition: on the % scale 0 is the no-effect control and ±100 the full control effect). To be noted: Drosophila S3 cells, BODIPY lipid droplet/cell ratio, laser cytometry, cells loaded with oleic acid. The method, boiled down:
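Cells seeded at 5,000 per well were treated with compounds over a concentration series and loaded with oleic acid (400 uM, as added). Lipid droplet fluorescence (488 nm excitation, 500-530 nm channel) was read by laser-scanning cytometry and normalized to 20 uM Triacsin C.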

For assay [19], the target named is DNA repair nuclease/redox regulator APEX1 (Homo sapiens) (UniProt P27695). Nature of the assay: qHTS Validation Assay for Inhibitors of the Human Apurinic/apyrimidinic Endonuclease 1 (APE1) (AID 1705;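 further: TAMRA fluorescence gain over two minutes as APE1 cuts a quenched THF abasic duplex; on the % scale 0 is the no-effect control and ±100 the full control effect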). The method, boiled down: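 Read-out: TAMRA fluorescence (525 nm ex, 598 nm em) from cleavage of a quenched THF abasic-site duplex, 50 nM final; activity taken as intensity change between third and first of three reads 60 s apart.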
Chain of DNA repair nuclease/redox regulator APEX1 (Homo sapiens) (P27695 whole entry, looked up): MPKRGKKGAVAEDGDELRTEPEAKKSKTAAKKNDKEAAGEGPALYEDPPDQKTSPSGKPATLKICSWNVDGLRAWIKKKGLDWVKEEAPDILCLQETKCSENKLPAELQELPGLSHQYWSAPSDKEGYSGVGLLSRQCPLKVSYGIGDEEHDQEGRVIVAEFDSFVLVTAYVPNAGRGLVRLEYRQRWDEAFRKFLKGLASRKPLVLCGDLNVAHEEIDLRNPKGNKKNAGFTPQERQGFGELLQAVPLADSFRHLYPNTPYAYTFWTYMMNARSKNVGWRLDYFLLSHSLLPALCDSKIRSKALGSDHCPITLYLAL

The structures appear in SMILES notation. “And” between values parts separate entries of the source, which are not always exact repeats. Equal values may be shown once. Results filed as inconclusive are left out. The source made the active and inactive calls. Unless noted, the call rests on the fitted dose curve; in most records, active means well fitted curve in the direction sought with a large enough effect; inconclusive means small, poorly fitted or top-dose-only effect, or another doubt; inactive means no such curve, though single readings can be large; an effect the other way counts as inactive or inconclusive.

Chain of Pyruvate kinase PKM (Homo sapiens) (P14618 whole entry, looked up): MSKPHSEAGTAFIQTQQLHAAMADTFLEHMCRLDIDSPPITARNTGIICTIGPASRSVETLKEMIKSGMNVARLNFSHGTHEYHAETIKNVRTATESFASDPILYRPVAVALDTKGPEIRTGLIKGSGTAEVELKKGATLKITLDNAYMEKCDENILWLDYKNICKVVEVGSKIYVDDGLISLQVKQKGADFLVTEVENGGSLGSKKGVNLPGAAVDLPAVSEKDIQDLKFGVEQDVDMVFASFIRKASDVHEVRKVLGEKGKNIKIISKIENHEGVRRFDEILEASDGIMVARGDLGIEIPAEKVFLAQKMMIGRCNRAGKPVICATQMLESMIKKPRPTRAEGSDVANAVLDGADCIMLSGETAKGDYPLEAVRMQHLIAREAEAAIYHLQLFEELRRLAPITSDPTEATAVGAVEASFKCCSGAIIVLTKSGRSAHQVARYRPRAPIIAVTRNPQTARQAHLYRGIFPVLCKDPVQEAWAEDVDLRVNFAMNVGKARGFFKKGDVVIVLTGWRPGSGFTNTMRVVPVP
Chain of Cytochrome P450 1A2 (Homo sapiens) (P05177 whole entry, looked up): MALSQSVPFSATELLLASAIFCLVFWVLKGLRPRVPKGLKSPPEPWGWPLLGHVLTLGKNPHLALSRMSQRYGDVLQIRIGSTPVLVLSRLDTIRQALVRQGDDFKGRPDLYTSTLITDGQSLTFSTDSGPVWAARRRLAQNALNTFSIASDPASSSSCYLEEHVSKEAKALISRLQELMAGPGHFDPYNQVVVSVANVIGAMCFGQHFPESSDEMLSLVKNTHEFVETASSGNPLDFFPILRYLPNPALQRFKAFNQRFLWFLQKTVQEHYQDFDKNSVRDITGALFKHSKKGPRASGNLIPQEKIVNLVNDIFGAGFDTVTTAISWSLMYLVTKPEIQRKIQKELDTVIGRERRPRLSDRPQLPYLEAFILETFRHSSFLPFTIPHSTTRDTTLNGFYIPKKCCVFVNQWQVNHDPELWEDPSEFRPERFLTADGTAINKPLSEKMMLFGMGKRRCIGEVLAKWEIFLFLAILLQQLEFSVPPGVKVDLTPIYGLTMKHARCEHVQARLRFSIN
Chain of Muscarinic acetylcholine receptor M1 (Rattus norvegicus) (P08482 whole entry, looked up): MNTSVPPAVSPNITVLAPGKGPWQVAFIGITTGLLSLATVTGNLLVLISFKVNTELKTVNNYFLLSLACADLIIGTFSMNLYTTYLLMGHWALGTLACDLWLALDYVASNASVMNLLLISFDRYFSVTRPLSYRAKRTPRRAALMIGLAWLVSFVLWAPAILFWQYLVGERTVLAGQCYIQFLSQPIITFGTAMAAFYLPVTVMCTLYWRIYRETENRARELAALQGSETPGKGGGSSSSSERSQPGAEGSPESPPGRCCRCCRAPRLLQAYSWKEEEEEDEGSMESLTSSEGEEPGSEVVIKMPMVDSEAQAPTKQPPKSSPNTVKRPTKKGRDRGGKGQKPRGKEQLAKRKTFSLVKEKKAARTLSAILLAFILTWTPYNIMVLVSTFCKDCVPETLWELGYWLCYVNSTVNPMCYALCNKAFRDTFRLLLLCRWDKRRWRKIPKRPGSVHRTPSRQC
Chain of Cytochrome P450 2C9 (Homo sapiens) (P11712 whole entry, looked up): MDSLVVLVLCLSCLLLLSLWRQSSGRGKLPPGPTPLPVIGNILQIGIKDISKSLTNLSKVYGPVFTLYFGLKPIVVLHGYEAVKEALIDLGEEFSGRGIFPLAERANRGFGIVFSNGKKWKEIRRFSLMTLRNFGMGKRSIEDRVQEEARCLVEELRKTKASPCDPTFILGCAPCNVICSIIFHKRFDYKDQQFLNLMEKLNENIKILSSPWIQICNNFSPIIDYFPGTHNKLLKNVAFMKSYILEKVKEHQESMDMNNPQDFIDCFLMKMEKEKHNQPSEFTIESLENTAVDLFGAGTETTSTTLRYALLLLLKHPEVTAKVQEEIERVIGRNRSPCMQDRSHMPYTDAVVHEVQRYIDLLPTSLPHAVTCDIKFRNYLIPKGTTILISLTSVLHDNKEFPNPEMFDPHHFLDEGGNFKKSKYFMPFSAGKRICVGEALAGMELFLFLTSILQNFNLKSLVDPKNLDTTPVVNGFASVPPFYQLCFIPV
Chain of Alpha-galactosidase A (Homo sapiens) (P06280 whole entry, looked up): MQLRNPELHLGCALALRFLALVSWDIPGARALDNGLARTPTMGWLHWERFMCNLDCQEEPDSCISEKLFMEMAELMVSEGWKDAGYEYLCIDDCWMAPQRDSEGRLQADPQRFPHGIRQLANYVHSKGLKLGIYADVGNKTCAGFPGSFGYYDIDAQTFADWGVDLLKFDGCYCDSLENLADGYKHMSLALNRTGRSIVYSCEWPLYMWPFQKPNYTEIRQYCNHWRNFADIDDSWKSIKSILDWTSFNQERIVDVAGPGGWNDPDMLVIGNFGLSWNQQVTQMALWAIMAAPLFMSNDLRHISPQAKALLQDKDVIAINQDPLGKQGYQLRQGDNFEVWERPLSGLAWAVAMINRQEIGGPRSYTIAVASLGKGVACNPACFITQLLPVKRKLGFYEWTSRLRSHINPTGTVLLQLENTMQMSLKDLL

`N#C/C(=C\c1ccc(O)c(O)c1)C(=O)Nc1ccccc1`: the Potency in [1] is 2 µM (active) and 501 nM (active); in assay [3], > 46 µM (inactive); in assay [4] it was > 46 µM (inactive); in assay [5], 12.6 µM (active); in [14], 25.1 µM (active). Moreover, the activity change, negative = inhibition in assay [2] is 6.23% (inactive); in [18] (at 57.5 µM (top of the series)), -21.4% (inactive). For the same compound, the Potency entry in [6], in assay [8], in [9], in assay [10], in assay [11] and in assay [12] was “inactive” throughout. Moreover, the Potency result in assay [15] and in assay [19] was “inactive” throughout. Besides, the compound was called inactive in assay [7], in assay [13], in [16] and in assay [17]. In addition, the max response is -56.6% in assay [18] (measured here: cell count channel max response) and -66.1% in assay [18] (measured here: lipid channel max response).
